Measurements as given in the supplement of paper PMC10849652.
The full data set covers some 8,800 targets. This sample favours those with a hit. About 0.5% of all pairs of compound and target were hits. Unmarked numbers belong to inactive results.

Assays:
Experiment in all cases: log2 fold change, soluble protein after heating vs DMSO (PISA); higher = thermal stabilisation; K562 lysate, 10 uM; active = over 0.2 and 3.5 SD of the protein, either way, in both replicates (recomputed)
ibrutinib = compound: C=CC(=O)N1CCC[C@@H](n2nc(-c3ccc(Oc4ccccc4)cc3)c3c(N)ncnc32)C1 [ibrutinib]
Summary of the method: (§1)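 K562 pellets were dounce-homogenised in PBS pH 7.4 with 1 mM MgCl2, and the crude extract at 1 mg/mL protein was treated with 10 μM compound for 30 min. Aliquots were heated for 3 min across 48°C-58°C, pooled, and brought to 0.5% NP-40 at 4°C; soluble protein was the supernatant after 21,000xg for 90 min. Soluble protein was quantified by TMTpro 16plex LC-MS/MS with channel sums equalised, and reported as log2 fold change in thermal stability against DMSO controls, with values from duplicates.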

[1] = compound: CC(=O)c1cnc2ccc(-c3cc(Cl)c(O)c(Cl)c3)nc2c1N[C@H]1CC[C@H](CN(C)C)CC1
Summary of the method: as §1

ralimetinib = compound: CC(C)(C)Cn1c(N)nc2ccc(-c3[nH]c(C(C)(C)C)nc3-c3ccc(F)cc3)nc21 [ralimetinib]
Summary of the method: as §1

[2] = compound: CC(C)(O)CC(=O)NCCn1ccc2ncnc(Nc3ccc(Oc4cccc(C(F)(F)F)c4)c(Cl)c3)c21
Summary of the method: as §1

[3] = compound: CC(C)C1=C2N=C(C=C(N2N=C1)NCC3=CC=CC=C3)NCCCCCCN
Summary of the method: as §1

[4] = compound: CC1=C(C(CC(=O)N1)C2=CC=C(C=C2)C(F)(F)F)C(=O)NC3=C(C=C4C(=C3)C=NN4)F
Summary of the method: as §1

[5] = compound: CC1=C(C2=C(C=C1)C(=O)C3=CC=CC=C3N2CCCN)C
Summary of the method: as §1

[6] = compound: CC1=C(C=C(C=C1)NC(=O)C2=CC(=CC=C2)C(C)(C)C#N)NC3=CC4=C(C=C3)N=CN(C4=O)C
Summary of the method: as §1

[7] = compound: CC1=C(C=C(C=C1)NC(=O)C2=CC(=CC=C2)N(C)C)NC(=O)C3=CC=C(C=C3)O
Summary of the method: as §1

[8] = compound: CC1=CC=C(C=C1)SC2=C3C=C(SC3=CN=C2)C(=O)N
Summary of the method: as §1

Chain of UniProt O43182 (O43182 whole entry, looked up): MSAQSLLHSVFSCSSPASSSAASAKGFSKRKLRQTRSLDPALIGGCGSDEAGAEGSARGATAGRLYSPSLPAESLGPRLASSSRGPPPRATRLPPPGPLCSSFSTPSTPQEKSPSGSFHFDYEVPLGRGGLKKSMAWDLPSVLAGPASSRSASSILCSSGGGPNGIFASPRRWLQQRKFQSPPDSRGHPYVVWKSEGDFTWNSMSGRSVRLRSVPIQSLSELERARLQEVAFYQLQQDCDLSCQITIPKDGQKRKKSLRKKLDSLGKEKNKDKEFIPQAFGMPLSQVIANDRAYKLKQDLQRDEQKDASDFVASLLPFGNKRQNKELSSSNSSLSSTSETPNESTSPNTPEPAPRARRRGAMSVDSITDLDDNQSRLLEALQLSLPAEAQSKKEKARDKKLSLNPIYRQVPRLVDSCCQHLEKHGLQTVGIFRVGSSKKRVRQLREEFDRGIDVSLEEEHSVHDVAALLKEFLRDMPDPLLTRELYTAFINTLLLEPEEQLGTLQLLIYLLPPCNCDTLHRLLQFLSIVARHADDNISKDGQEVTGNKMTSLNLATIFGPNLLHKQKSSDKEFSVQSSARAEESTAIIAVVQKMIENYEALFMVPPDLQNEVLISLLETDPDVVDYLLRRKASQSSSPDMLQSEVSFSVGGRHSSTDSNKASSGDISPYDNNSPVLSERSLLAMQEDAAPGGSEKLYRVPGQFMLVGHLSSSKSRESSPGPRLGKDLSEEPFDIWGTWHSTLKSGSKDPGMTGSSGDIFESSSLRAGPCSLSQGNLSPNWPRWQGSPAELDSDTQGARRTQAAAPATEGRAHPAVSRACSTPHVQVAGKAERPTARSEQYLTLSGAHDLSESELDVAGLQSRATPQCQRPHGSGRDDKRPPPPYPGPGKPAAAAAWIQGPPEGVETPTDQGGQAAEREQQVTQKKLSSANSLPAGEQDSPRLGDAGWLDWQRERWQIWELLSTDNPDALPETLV
Chain of UniProt P08758 (P08758 whole entry, looked up): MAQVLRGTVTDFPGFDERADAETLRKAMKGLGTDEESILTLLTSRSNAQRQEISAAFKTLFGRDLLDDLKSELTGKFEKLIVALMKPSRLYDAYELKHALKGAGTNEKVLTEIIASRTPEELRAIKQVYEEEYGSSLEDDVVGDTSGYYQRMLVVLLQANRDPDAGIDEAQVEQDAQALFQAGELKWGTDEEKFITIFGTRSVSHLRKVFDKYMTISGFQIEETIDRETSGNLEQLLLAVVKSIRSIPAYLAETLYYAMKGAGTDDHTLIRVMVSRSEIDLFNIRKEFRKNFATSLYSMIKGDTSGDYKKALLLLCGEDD
Chain of UniProt P39687 (P39687 whole entry, looked up): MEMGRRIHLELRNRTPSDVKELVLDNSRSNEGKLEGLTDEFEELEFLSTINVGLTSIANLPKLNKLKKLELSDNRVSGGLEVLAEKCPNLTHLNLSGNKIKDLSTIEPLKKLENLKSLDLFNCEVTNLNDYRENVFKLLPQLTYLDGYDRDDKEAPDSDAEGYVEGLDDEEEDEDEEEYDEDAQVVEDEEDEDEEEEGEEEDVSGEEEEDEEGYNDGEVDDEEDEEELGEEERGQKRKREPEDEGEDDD
Chain of UniProt P24752 (P24752 whole entry, looked up): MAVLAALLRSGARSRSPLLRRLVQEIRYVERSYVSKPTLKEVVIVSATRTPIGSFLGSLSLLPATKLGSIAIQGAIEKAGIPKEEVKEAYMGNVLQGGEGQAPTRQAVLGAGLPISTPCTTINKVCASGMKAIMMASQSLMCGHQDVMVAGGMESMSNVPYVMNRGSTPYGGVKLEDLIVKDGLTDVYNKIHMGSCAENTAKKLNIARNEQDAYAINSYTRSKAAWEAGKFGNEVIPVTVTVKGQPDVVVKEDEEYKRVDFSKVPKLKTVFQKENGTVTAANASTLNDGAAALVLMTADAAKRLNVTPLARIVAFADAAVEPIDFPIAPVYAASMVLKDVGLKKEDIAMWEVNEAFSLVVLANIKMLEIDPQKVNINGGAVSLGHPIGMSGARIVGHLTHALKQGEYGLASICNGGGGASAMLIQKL
Chain of UniProt Q92974 (Q92974 whole entry, looked up): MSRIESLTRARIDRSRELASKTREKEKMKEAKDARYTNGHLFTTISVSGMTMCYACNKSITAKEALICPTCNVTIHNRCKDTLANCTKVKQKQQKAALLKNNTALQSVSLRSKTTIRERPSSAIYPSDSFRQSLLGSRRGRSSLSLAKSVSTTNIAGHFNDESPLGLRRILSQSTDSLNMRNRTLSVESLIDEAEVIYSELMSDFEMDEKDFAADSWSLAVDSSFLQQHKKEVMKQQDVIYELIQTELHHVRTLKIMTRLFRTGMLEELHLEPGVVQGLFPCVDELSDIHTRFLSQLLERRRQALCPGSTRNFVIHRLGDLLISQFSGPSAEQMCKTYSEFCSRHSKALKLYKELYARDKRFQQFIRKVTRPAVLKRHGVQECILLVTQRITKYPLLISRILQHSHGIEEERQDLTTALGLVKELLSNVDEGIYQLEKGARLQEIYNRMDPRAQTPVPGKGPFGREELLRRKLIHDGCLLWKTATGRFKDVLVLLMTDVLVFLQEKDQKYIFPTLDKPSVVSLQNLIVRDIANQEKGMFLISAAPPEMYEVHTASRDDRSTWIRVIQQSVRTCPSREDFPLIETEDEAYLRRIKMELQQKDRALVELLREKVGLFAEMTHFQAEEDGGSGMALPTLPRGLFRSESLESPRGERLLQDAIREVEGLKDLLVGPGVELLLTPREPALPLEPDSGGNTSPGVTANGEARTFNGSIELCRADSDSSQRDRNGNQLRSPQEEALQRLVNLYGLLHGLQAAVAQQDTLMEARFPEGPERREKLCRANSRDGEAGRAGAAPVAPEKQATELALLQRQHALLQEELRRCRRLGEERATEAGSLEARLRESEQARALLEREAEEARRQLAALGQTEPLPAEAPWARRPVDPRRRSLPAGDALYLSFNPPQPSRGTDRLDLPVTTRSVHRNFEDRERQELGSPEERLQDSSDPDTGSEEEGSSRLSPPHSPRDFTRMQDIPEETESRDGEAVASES
Chain of UniProt Q3SY69 (Q3SY69 whole entry, looked up): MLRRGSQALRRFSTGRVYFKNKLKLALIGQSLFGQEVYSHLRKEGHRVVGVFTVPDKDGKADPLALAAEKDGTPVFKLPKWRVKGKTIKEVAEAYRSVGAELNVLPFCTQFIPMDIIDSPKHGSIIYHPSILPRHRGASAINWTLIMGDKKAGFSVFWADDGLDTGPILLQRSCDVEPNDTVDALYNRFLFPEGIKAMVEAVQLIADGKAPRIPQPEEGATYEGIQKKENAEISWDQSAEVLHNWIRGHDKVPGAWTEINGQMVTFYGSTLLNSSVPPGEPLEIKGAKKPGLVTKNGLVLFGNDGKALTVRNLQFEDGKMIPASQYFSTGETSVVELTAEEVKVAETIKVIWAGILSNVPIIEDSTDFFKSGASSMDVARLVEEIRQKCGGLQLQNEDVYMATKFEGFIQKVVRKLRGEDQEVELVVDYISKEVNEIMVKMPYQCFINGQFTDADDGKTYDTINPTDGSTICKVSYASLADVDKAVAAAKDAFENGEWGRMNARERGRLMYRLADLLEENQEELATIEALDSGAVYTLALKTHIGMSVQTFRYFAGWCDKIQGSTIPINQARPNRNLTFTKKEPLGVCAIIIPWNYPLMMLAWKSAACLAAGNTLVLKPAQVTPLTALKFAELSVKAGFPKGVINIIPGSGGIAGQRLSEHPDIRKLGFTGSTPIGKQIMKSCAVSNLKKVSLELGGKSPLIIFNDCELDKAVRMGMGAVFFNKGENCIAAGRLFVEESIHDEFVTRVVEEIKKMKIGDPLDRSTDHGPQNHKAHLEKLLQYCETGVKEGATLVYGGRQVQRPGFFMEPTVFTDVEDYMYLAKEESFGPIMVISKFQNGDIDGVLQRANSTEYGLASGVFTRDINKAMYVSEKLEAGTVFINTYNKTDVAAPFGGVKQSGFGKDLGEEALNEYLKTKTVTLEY
Chain of UniProt Q9UHB7 (Q9UHB7 whole entry, looked up): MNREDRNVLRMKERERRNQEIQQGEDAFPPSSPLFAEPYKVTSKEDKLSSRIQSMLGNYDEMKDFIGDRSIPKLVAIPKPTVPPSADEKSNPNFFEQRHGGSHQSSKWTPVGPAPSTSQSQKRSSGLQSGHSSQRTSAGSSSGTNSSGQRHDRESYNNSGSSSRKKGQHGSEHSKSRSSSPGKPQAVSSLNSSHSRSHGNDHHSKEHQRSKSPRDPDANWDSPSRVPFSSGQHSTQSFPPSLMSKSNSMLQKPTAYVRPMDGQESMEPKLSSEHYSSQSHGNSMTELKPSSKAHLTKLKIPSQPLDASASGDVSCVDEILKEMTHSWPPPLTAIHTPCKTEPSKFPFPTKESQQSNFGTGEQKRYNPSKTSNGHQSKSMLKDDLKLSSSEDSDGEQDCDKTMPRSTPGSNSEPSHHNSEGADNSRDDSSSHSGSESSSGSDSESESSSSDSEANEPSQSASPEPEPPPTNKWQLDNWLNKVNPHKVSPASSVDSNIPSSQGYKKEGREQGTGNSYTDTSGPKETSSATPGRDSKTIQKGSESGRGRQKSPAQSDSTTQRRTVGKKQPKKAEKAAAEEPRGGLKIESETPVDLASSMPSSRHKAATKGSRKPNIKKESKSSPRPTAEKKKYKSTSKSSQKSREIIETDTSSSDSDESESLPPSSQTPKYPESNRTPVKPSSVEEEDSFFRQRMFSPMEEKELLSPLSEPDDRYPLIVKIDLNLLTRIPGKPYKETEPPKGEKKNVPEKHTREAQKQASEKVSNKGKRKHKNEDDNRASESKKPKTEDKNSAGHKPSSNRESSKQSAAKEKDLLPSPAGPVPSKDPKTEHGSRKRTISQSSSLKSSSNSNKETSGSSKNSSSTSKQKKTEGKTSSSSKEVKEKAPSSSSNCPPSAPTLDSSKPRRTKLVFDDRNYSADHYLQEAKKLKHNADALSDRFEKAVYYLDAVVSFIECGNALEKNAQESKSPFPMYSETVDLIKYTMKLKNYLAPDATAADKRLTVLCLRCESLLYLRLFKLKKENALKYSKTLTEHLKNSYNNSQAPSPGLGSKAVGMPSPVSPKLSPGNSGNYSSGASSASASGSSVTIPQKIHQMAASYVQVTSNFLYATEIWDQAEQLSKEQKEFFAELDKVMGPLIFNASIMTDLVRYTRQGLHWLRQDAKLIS

Row | Target | log2 fold change (ibrutinib) | log2 fold change [1] | log2 fold change (ralimetinib) | log2 fold change [2] | log2 fold change [3] | log2 fold change [4] | log2 fold change [5] | log2 fold change [6] | log2 fold change [7] | log2 fold change [8]
1 | ABCD3 (UniProt P28288) | -0.035 | -0.083 | -0.067 | 0.064 | 0.185 | 0.01 | -0.096 | -0.028 | -0.073 | -0.031
2 | ANKRD54 (UniProt Q6NXT1) | -0.054 | -0.002 | 0.063 | -0.006 | 0.044 | 0.003 | 0.001 | -0.006 | 0.01 | -0.023
3 | ABL2 (UniProt P42684) | 0.586 (active) | 0.078 | 0.005 | 0.002 | 0.002 | -0.057 | -0.112 | 0.154 | 0.093 | -0.046
4 | ANP32E isoform 3 (UniProt Q9BTT0) | -0.065 | – | – | – | – | – | – | – | – | –
5 | ABCF3 (UniProt Q9NUQ8) | 0.008 | 0.035 | 0.067 | 0.046 | -0.013 | 0.009 | -0.012 | -0.02 | 0.018 | 0.001
6 | ACBD6 (UniProt Q9BR61) | 0.007 | 0.038 | 0.012 | -0.039 | 0.002 | 0.034 | 0.001 | 0.062 | 0.027 | -0.057
7 | ARHGAP6 (UniProt O43182) | 0.081 | -0.008 | -0.018 | -0.038 | -0.017 | 0.101 | -0.007 | 0.002 | 0.01 | -0.018
8 | ADK (UniProt P55263) | -0.028 | 0.107 | 0.313 | -0.027 | -0.05 | -0.073 | -0.059 | -0.007 | -0.008 | -0.005
9 | AGPS (UniProt O00116) | 0.01 | -0.004 | -0.013 | -0.07 | -0.065 | 0.012 | 0.025 | -0.177 | -0.005 | -0.02
10 | ALDH1L2 (UniProt Q3SY69) | 0.033 | 0.034 | 0.024 | -0.038 | 0.006 | 0.029 | -0.022 | -0.028 | -0.006 | 0.016
11 | AP5B1 (UniProt Q2VPB7) | 0.112 | -0.037 | -0.04 | -0.072 | 0.011 | 0.021 | -0.067 | -0.08 | 0.036 | -0.006
12 | ACLY (UniProt P53396) | -0.002 | 0.003 | 0.001 | -0.011 | 0.02 | -0.02 | 0.014 | -0.014 | -0.012 | 0.054
13 | ANP32A (UniProt P39687) | 0.003 | -0.003 | 0.002 | 0.188 | -0.041 | -0.029 | 0.079 | -0.025 | -0.046 | -0.018
14 | ALG13 (UniProt Q9NP73) | 0.118 | 0.037 | 0.008 | 0.026 | 0.022 | 0.065 | -0.025 | 0.063 | 0.012 | -0.001
15 | AP1G2 (UniProt O75843) | 0.012 | -0.087 | 0.069 | 0.013 | -0.121 | -0.109 | -0.156 | -0.011 | 0.023 | -0.027
16 | ARHGEF2 (UniProt Q92974) | 0.028 | -0.003 | 0.043 | 0.005 | 0.014 | 0.008 | -0.034 | 0.047 | 0.018 | 0.01
17 | AFF4 (UniProt Q9UHB7) | 0.172 | -0.009 | -0.049 | 0.033 | -0.008 | -0.028 | -0.047 | 0.009 | 0.002 | 0.024
18 | ACAT1 (UniProt P24752) | 0.002 | 0.005 | 0.003 | 0.002 | -0.002 | 0.001 | 0.034 | -0.013 | -0.007 | 0.015
19 | AKR1C2 (UniProt P52895) | 0.031 | 0.021 | -0.043 | -0.035 | 0.025 | -0.025 | 0.038 | -0.013 | 0.018 | 0.019
20 | ACIN1 isoform 5 (UniProt Q9UKV3) | -0.004 | -0.015 | -0.011 | -0.028 | -0.021 | -0.024 | -0.001 | -0.042 | 0.003 | -0.016
21 | ANXA5 (UniProt P08758) | -0.009 | -0.005 | 0.014 | 0.038 | -0.026 | 0.007 | 0.032 | -0.024 | 0 | 0.005
22 | AK4 (UniProt P27144) | 0.06 | -0.019 | -0.036 | -0.016 | -0.008 | 0.021 | -0.005 | 0.012 | 0.022 | -0.017
23 | ACACA isoform 4 (UniProt Q13085) | 0.038 | 0.021 | 0.041 | 0.013 | 0.01 | -0.027 | -0.002 | 0.021 | 0.048 | 0.035
24 | ARMCX3 (UniProt Q9UH62) | -0.073 | -0.027 | 0.006 | 0.013 | -0.042 | -0.053 | -0.029 | 0.004 | 0.039 | 0
25 | AARS2 (UniProt Q5JTZ9) | 0 | -0.052 | 0.025 | -0.018 | 0.029 | 0.009 | 0.02 | -0.006 | 0.035 | -0.03
26 | AIF1L (UniProt Q9BQI0) | 0.169 | 0.032 | 0.029 | -0.003 | -0.105 | -0.012 | 0.159 | -0.014 | -0.005 | -0.013
27 | ALDH6A1 (UniProt Q02252) | 0.128 | -0.006 | -0.064 | -0.043 | 0.008 | -0.088 | -0.191 | 0.025 | -0.066 | -0.02
28 | ANKRD27 (UniProt Q96NW4) | 0.016 | -0.003 | -0.028 | -0.009 | 0.032 | 0.033 | -0.014 | 0.089 | 0.013 | -0.102
